# Activity calls are given as the source filed them. The rule behind the calls is not given here.
# Biological target: Pantothenate synthetase (Mycobacterium tuberculosis (strain ATCC 25618 / H37Rv)) (UniProt P9WIL5)
# Experiment: Recombinant Mtb pantothenate synthetase (PanC) inhibitors, coupled enzyme, confirmatory (AID 375);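 note: 0% = full reaction with vehicle and 100% = no enzyme background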
# Conditions: coupled enzyme assay; at 10 µM, active compounds read high
# Pantothenate synthetase (Mycobacterium tuberculosis (strain ATCC 25618 / H37Rv)), sequence (P9WIL5 whole entry, looked up): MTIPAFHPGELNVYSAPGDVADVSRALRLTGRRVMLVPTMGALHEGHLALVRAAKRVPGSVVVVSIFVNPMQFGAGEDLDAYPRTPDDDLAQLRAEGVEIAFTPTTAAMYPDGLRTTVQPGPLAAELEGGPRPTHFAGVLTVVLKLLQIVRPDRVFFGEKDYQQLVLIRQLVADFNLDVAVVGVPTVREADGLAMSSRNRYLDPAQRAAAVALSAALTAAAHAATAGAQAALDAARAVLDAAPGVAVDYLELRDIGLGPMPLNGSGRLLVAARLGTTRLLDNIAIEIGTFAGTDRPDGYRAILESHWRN
row,SMILES,inhibition
1,CCCn1c2ccccc2c2nnc(SCC(=O)OCC)nc21,6% (inactive)
2,CCCCC1C(=O)N(c2ccccc2)N(c2ccccc2)C1=O,0% (inactive)
3,Cc1cc(C)n2cc(CSc3nnnn3C)nc2n1,0% (inactive)
4,CCCC1(C(=O)OCC)NC(c2ccc(N(C)C)cc2)C2C(=O)N(c3ccccc3)C(=O)C21 (stereo not given),0% (inactive)
5,O=C(CC1CCCCC1)NCc1ccccn1,0% (inactive)
6,CCCNC(=O)c1cc(-c2ccco2)on1,2% (inactive)
7,O=c1oc2c3c4c(cc2cc1-c1nc2ccccc2[nH]1)CCCN4CCC3,4% (inactive)
8,O=C(CSc1nc2ccccc2c(=O)n1Cc1ccco1)NCc1ccccc1,2% (inactive)
9,CCCOc1ccc(N2CC(C(=O)Nc3ccc4c(c3)OCO4)CC2=O)cc1 (stereo not given),6% (inactive)
10,Cn1c(=O)[nH]c(=O)c2c1nc(NCCCn1ccnc1)n2Cc1cccc(Br)c1,0% (inactive)
11,CCN(CCO)C(=O)CC(c1ccccc1)c1cc(Br)ccc1O (stereo not given),5% (inactive)
12,CCC(C)OC(=O)C1=C(C)NC2=C(C(=O)C(C(=O)OC)C(C)C2)C1c1ccc(N(C)C)cc1 (stereo not given),0% (inactive)
13,O=C(CCCC(=O)N(CC(=O)NC1CCCCC1)Cc1ccc2c(c1)OCO2)Nc1ccccn1,2% (inactive)
14,COc1ccc(C2(C(=O)Nc3c(C)n(C)n(-c4ccccc4)c3=O)CCCC2)cc1OC,1% (inactive)
15,Cc1occc1C(=O)N1CCN(Cc2ccccc2)CC1,0% (inactive)
16,O=C(Cn1nnc2c(cnn2-c2ccc(F)cc2)c1=O)c1ccccc1F,1% (inactive)
17,Cc1cc(C)n2c(SCCN3C(=O)c4ccccc4C3=O)nnc2n1,0% (inactive)
18,NC(=O)c1oc2ccc(Cl)cc2c1NC(=O)CN1CCOCC1,1% (inactive)
19,O=C(CS(=O)(=O)c1cn(Cc2ccc(Cl)cc2)c2ccccc12)N1CCOCC1,0% (inactive)
20,O=C(Cn1nnc(-c2ccccc2)n1)Nc1ccccc1N1CCOCC1,0% (inactive)

row,SMILES,inhibition
1,CCCOc1ccc(S(=O)(=O)NCCCN2CCOCC2)c2ccccc12,0% (inactive)
2,COc1ccccc1NC(=O)N(Cc1ccco1)Cc1cc2c(C)ccc(C)c2[nH]c1=O,0% (inactive)
3,COc1ccc(NC(=O)N2CCC(c3nc(-c4cccs4)no3)CC2)cc1,0% (inactive)
4,C=CCn1c(SCC(=O)NC23CC4CC(CC(C4)C2)C3)nc(O)cc1=O,0% (inactive)
5,Brc1ccc2[nH]ncc2c1,10% (inactive)
6,CCCSC1=C(C#N)C(c2ccccc2OCC)CC(=O)N1 (stereo not given),7% (inactive)
7,Cc1nc2ccc(NC(=O)N3CCC(c4ccccc4)C3)cc2nc1C (stereo not given),0% (inactive)
8,CCOc1ccc(N2CC(C(=O)Nc3cccc(C)c3C)CC2=O)cc1 (stereo not given),0% (inactive)
9,Cc1nc2ncnn2c(C)c1CCC(=O)NCCCN1CCN(c2cccc(Cl)c2)CC1,0% (inactive)
10,Cc1ccc(-c2ccc(=O)n(CC(=O)NCCCN3CCCCC3C)n2)cc1 (stereo not given),0% (inactive)
11,COc1cccc(C(=O)n2cnnc2N)c1OC,4% (inactive)
12,Cc1nc2c(-c3ccccc3)c(C)nn2c(C)c1CCC(=O)NCc1ccco1,2% (inactive)
13,CC1(C)C(c2ccccc2)=NC(c2ccccc2)N1O (stereo not given),3% (inactive)
14,CC(C)c1nnc(SCC(=O)NCc2ccco2)n1C,0% (inactive)
15,Cc1ccc(C2=N/C(=C/N3CCOCC3)C(=O)O2)cc1,1% (inactive)
16,Cc1c(C(=O)N2CCOCC2)oc2ccc(S(=O)(=O)N3CCCC3)cc12,0% (inactive)
17,Cc1cccc(C)c1NC(=O)CS(=O)CC(=O)NC1CCCc2ccccc21 (stereo not given),12% (inactive)
18,Cc1cc(C(=O)NCCCc2ccccc2)no1,10% (inactive)
19,CC1=NS(=O)(=O)c2cc(Cl)ccc2N1,6% (inactive)
20,CCn1c(CCNC(=O)c2cccs2)nnc1SCC(=O)c1ccc(OC)cc1,0% (inactive)

# Source: PubChem BioAssay
